Measured values reported in the supplement of paper PMC6555819.

Experiments:
Experiment in all cases: PBM binding z-score (relative to random genomic background probes); higher = stronger binding; sequences stand for … in GC…GCGATTGACAGCGTAGAATGAAGG
[1] = test system: RARb homodimer (NR concentration 270 nM)
Summary of the method: (§1)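 Ligand-free nuclear receptor dimers were applied to custom Agilent 4×180K protein-binding microarrays whose double-stranded probes carried direct-repeat seeds, single-nucleotide variants, half-site ablations and random human genomic background sequences in 34-nt variable regions. Incubation lasted 1 h. Binding z-scores were computed against the random background probes from regression-normalized fluorescence.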

[2] = test system: RARg:RXRa (NR concentration 270 nM, RXRa partner concentration 90 nM)
Summary of the method: as §1

[3] = test system: RARg homodimer (NR concentration 270 nM)
Summary of the method: as §1

[4] = test system: RXRa DBDmut IVT, anti-RXR (DBD mutation: RXRa K156A/R161A, NR concentration 90 nM)
Summary of the method: as §1

[5] = test system: RXRa homodimer (NR concentration 180 nM)
Summary of the method: as §1

[6] = test system: THRa:RXRa (NR concentration 90 nM, RXRa partner concentration 90 nM)
Summary of the method: as §1

[7] = test system: THRa homodimer (NR concentration 90 nM)
Summary of the method: as §1

[8] = test system: VDR:RXRa (NR concentration 270 nM, RXRa partner concentration 90 nM)
Summary of the method: as §1

[9] = test system: VDR homodimer (NR concentration 270 nM)
Summary of the method: as §1

| Sequence | PBM binding z-score [1] | PBM binding z-score [2] | PBM binding z-score [3] | PBM binding z-score [4] | PBM binding z-score [5] | PBM binding z-score [6] | PBM binding z-score [7] | PBM binding z-score [8] | PBM binding z-score [9] |
| --- | --- | --- | --- | --- | --- | --- | --- | --- | --- |
| GGAACAAGGGCATTCGAGTTGATAGCATGGCGAT | 1.12 | 1.21 | 1.36 | 2.48 | 0.917 | 3.16 | -0.205 | 3.12 | 2.39 |
| ACTAGCAGGACAAGTTTGGGTCACTCAAACAAAG | 2.28 | 1.51 | 1.55 | 0.164 | 0.931 | 2.62 | 1.42 | 0.698 | 0.216 |
| ATACCAAGGTGATCGCGAGGTCGTTGATACTAAC | 1.51 | 2.37 | 0.886 | 0.551 | 1.42 | 3.11 | 1.61 | 3.37 | 2.67 |
| ACTAGCAGGCCAAGGGTCGCTCAAGATTAGTCCG | 0.923 | 1.12 | 0.872 | -0.27 | 1.13 | 0.795 | -0.633 | 0.00609 | -0.246 |
| CCAGACAGGTGAACGGTAACTCAGTCTGGTACGC | 0.435 | 0.292 | 0.535 | -0.0435 | 0.416 | 0.0165 | -0.646 | -0.205 | -0.453 |
| TAGCCTAGGTCAGCTCGGGCCAGTATACGCTATA | 2.59 | 3.06 | 4.25 | -0.297 | 1.54 | 4.27 | 0.31 | 0.763 | -0.788 |
| CGTCAGAGTTCAAGGTAACGTAACAGAAAGCAGC | 3.02 | 4.6 | 5.3 | 4.91 | 4.35 | 2.74 | 1.04 | 4.23 | 4.53 |
| ACTTGCAGGCCAAGTTTGGGTCACTCAAACAAAG | 2.46 | 2.6 | 1.88 | 0.31 | 1.01 | 2.53 | 1.22 | 0.755 | 0.527 |
| ATCTCTAGTTAAAAGTTCAGTGAATCCCGAGGAT | 2.34 | 1.3 | 1.76 | 0.966 | 0.844 | 0.672 | 0.242 | 1.29 | 2.12 |
| GCTAGGTGGTCAGTAAAAGGTCACACACCGGTCG | 5.21 | 6.23 | 5.47 | 0.0546 | 5.57 | 3.55 | 1.73 | 4.22 | 2.03 |
| TCTAGTTGGACACGGAGGTCACACACGACGGGTA | 4.2 | 3.95 | 3.96 | 0.997 | 4.47 | 3.6 | 2.32 | 3.76 | 2.67 |
| AGAACGAGGGCACGCGGAGTTGATAGCAGAGTAG | 1.42 | 2.32 | 2.41 | 1.91 | 1.66 | 1.82 | -0.0223 | 1.95 | 1.18 |
| CAAACTAGGTCACAGAGGTGAAAGTCCGTGCGTA | 3.98 | 5.15 | 5.24 | 1.76 | 4.44 | 3.9 | 2.28 | 5.99 | 2.6 |
| ATCTGTAGGTAAAGTTCAGTGAAAGATCGATAGA | 2.24 | 1.86 | 2.25 | 1.35 | 1.16 | 0.595 | -0.247 | 1.24 | 1.83 |
| CCTTACGGGTCACGAGGTTCTAGCACGACGAGCG | 3.27 | 5.61 | 5.78 | 1.49 | 6.58 | 3.25 | 0.28 | 6.18 | 1.86 |
| CCTACTGGGCCAAATGTCATTGATTCCAATGCTC | 0.556 | 0.265 | 0.594 | 0.342 | 0.124 | -0.237 | -0.347 | 0.0339 | -0.651 |
| ATCGAAAGGACGAGGTGAGTATAGAGAAAGGGAA | 0.703 | 0.958 | 1.48 | -0.386 | 0.312 | 1.27 | 0.739 | -0.203 | 0.284 |
| CCTACTGGGTCAAGGTCATTGATCAGTCAAAGCA | 4.88 | 5.77 | 5.74 | 2.59 | 5.72 | 4.24 | 3.31 | 4.84 | 4.04 |
| AGTCAAAGTTCATCTATGTAACGTAAGATATGCT | 3.77 | 5.2 | 6.01 | 4.69 | 4.74 | 1.92 | -0.492 | 4.75 | 4.62 |
| ATCTCTAGGTAAAAGTTCAGCGAATCCCGAGGAT | 2.76 | 2.88 | 3.02 | 0.792 | 2.62 | 1.58 | 0.0924 | 1.69 | 1.07 |
| CCTAGCAGGCCAGGGTCACTCAGGCATTTCGCTT | 2.73 | 2.77 | 2.03 | 0.226 | 3.07 | 2.58 | 0.878 | 2.22 | 1.07 |
| ACTATAAGTTGACTTAGGGCAACCGATACGACGC | 1.03 | 1 | 1.11 | 0.718 | 0.692 | 2.4 | 0.322 | 0.769 | 0.647 |
| GCGACTGGGGCAAAGCAGGATACCATAAGGTTGG | 0.194 | 0.19 | 0.556 | -0.369 | 0.0149 | 2.27 | -0.419 | -0.613 | -0.417 |
| AGAATGAAGTTATACGTAGATCAGGGAAGAAAGT | -0.451 | 0.0716 | 0.29 | -0.796 | -0.0486 | -0.563 | -0.66 | -0.299 | -0.183 |
| CCTAGCAGGCCAGGGTCAATCAAGCATTTCGCTT | 2.92 | 3.32 | 2.33 | 0.381 | 4.06 | 3.05 | 0.553 | 2.86 | 1.07 |
| AGAACGAGGCCACGCTGAGTTGATAGCAGAGTAG | 0.176 | 0.764 | 1.22 | 0.267 | 0.15 | 1.02 | -0.00748 | 0.045 | 0.389 |

| Sequence | PBM binding z-score [1] | PBM binding z-score [2] | PBM binding z-score [3] | PBM binding z-score [4] | PBM binding z-score [5] | PBM binding z-score [6] | PBM binding z-score [7] | PBM binding z-score [8] | PBM binding z-score [9] |
| --- | --- | --- | --- | --- | --- | --- | --- | --- | --- |
| CGAACGAGGGCATGAGTTGGTAGCAAATGCCGAT | 0.553 | 0.807 | 1.29 | 1.87 | 0.675 | 1.03 | -0.283 | 0.602 | 0.904 |
| ACAGACAGGTGAGTGAAGGTAAATCAGCTGGACG | -0.00718 | 0.297 | 0.417 | -0.64 | 0.24 | 1.31 | -0.577 | -0.406 | -0.366 |
| CCTGCTGGGCCATCAGGTCATTGATATCAACGTT | 2.51 | 2.06 | 2.01 | 0.287 | 1.01 | 3.19 | 2.31 | 1.59 | 1.01 |
| TGAATGAGGTTATAAGATCAAGGAACGTTGCAAA | 0.308 | 1.58 | 0.824 | 0.325 | 2.15 | 1.84 | 0.279 | 1.1 | 0.367 |
| CCTTACGGGTCAAGGTTAAAGCACGGGTGGTACG | 3.57 | 5.08 | 4.78 | 0.827 | 5.39 | 3.06 | 1.01 | 3.5 | 1.43 |
| TGACCAAGGTGAAAGGTCGTTGATGCACGCCTTG | 2.49 | 4.18 | 2.09 | 0.0698 | 5.72 | 3.35 | 0.487 | 2.96 | 1.31 |
| GCGACTGGGGCAAAGCAGGTTACCAAAAGGTTGG | 1.39 | 0.739 | 0.527 | -0.337 | 0.52 | 3.28 | -0.199 | 0.136 | -0.329 |
| GCATATAGATAATACAAGGTGAAAGTCCGATTGT | 0.678 | 0.441 | 0.694 | 0.234 | 0.586 | 2.26 | 0.964 | 0.152 | 0.0275 |
| TCTTGTAGATCAAACAGGTTAAGAAAGCCTGAGT | 0.167 | 0.214 | 0.186 | 0.683 | 0.587 | 0.607 | -0.548 | 0.979 | 0.0762 |
| AGAACGAGGGCAATGAGGTGATAGCACGGGTGGC | 1.58 | 1.49 | 1.52 | 1.37 | 1.04 | 2.46 | 0.988 | 3.78 | 1.57 |
| CCGAATAGGTTATGGGGCATTCAGGCAACGGTGA | 1.11 | 1.06 | 0.917 | 0.132 | 1.31 | 0.696 | -0.0047 | 0.258 | -0.175 |
| TCTAGCAGGCCAGAGGGGCACTCAAGAGGTACGG | 0.611 | 0.104 | 0.165 | -0.0321 | 0.357 | -0.399 | -0.898 | -0.288 | -0.703 |
| AATACAGGGTCACTAGGCCAGAGTCGGTACGAAT | 3.25 | 5.29 | 4.87 | 2.71 | 5.3 | 3.43 | 1.24 | 4.03 | 2.7 |
| ATCTCTAGGTAAGACTCAGTTCAGTGAGGAACGC | 0.438 | 0.383 | 0.447 | 0.293 | 0.124 | 0.714 | 0.481 | 0.748 | 1.3 |
| TCTCGGAGGACACGAAAGGTCAGAGGTCGACATC | 5.07 | 5.51 | 5.38 | 1.21 | 6.06 | 3.99 | 1.69 | 4.52 | 2.12 |
| ACTATTAGTTGACTTAGGGCAACCGGTACGACGC | 1.12 | 0.684 | 0.734 | 0.426 | 0.446 | 1.47 | 0.512 | 1.16 | 0.456 |
| TCTATTAGTTGAAGGGCAAACGACGAGTCCGTTT | 1.26 | 0.673 | 0.64 | 1.79 | 1 | 0.493 | 0.286 | 1.45 | 1.91 |
| TCTATTAGTTGATTTGGGCAACCGAAACAGCGGA | -0.204 | 0.225 | 0.0812 | 1.3 | 0.406 | -0.0733 | 0.427 | 0.688 | 0.414 |
| CGAACTAGGTCATCCAGGACAGTGACTACATTGA | 3.11 | 4.13 | 4.54 | 2.28 | 2.93 | 3.77 | 2.2 | 4.29 | 1.69 |
| ATATGTAGGTTAAGGGTCATTTAGGTTGGTTCGC | 4.09 | 4.79 | 3.29 | 2.35 | 6.16 | 3.72 | 1.76 | 5.38 | 3.97 |
| GGAACGAGGGCAAGTTGAGAGCAGAGTTTGATGG | 1.58 | 1.77 | 2.21 | 2.26 | 0.94 | 1.45 | 0.0177 | 0.881 | 1.66 |
| CCTTACAGGTCACTCCAGGTTATAGCATCGGAGT | 3.76 | 4.74 | 4.71 | 2.2 | 4.35 | 5.15 | 1.32 | 4.12 | 2.04 |
| ATCGAAAGGACGACGAGGTGAGTATACACCGTTT | 0.685 | 1.09 | 1.42 | -0.192 | 0.371 | 1.42 | 0.601 | 0.0992 | 0.0497 |
| CAAACTAGGGCAAGAGGTCAAAGTCCGCTTCCCG | 5.19 | 6.21 | 5.15 | 1.74 | 6.17 | 3.87 | 1.23 | 5.08 | 3.3 |
| TATGCAGGGTCAAAGGCCAGAGTACGAATGTCGA | 3.43 | 5.45 | 4.89 | 2.39 | 6.81 | 3.45 | 0.361 | 4.61 | 2.66 |
| ATTTCTAGGTAACCAAGTTCAGTGAATGCCGAAC | 1.55 | 0.786 | 0.952 | 0.875 | 0.621 | 1.81 | 0.761 | 4.22 | 3.08 |
